The entries come from a sample that favours hits as a whole.
ER stress surv: ER stress cell death inhibition. CSM14.1 thapsigargin ER stress survival, ATP luminescence. relative survival (cellular ATP), % at 15 µg/mL (by protocol). 0.33% of 48,000 active;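 active means survival measured by cellular ATP above 50% at 15 µg/ml in the first screen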;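 further: cell death triggered by about 15 µM thapsigargin; ATP read 24 h after thapsigargin was added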
Each line names hits and unclear results; the compound was inactive in the other large screens.

COc1ccccc1-n1c(/C=C/c2ccccc2O)nc2ccccc2c1=O	none
COC(C(=O)Nc1ccc(Br)cc1C(=O)c1ccccc1)c1ccccc1 (stereo not drawn)	ER stress surv 72
COC(C(=O)Nc1ccc(Br)cc1C(=O)c1ccccc1Cl)c1ccccc1 (stereo not drawn)	none
O=C(COc1ccc(Cl)cc1)N1CCN(Cc2cccc(F)c2)CC1	none
Cc1nc2c(Cl)cc(Cl)cc2c(=O)n1-c1ccccc1F	none

Source: PubChem BioAssay (Sanford-Burnham Center for Chemical Genomics)
